# Compounds with a hit are over-represented: about 2.2% of the library has one in this group of screens.
# ABCB6 inh MLPCN: blocks the human ABCB6 transporter; K562-ABCB6 porphyrin accumulation, flow cytometry, 1 h; active compounds read low; fluorescence ratio to DMSO, % at 10 µM; 0.19% of 360,000 active; Q9NP58; AID 602162;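 active = fluorescence ratio to DMSO below 75%, the collection mean minus 3 SD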;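 also: signal is porphyrin accumulated inside mitochondria; 100% equals median channel fluorescence of DMSO control wells; lower ratio means ABCB6 inhibition with less porphyrin fluorescence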
# Target sequence (Q9NP58 whole entry, looked up): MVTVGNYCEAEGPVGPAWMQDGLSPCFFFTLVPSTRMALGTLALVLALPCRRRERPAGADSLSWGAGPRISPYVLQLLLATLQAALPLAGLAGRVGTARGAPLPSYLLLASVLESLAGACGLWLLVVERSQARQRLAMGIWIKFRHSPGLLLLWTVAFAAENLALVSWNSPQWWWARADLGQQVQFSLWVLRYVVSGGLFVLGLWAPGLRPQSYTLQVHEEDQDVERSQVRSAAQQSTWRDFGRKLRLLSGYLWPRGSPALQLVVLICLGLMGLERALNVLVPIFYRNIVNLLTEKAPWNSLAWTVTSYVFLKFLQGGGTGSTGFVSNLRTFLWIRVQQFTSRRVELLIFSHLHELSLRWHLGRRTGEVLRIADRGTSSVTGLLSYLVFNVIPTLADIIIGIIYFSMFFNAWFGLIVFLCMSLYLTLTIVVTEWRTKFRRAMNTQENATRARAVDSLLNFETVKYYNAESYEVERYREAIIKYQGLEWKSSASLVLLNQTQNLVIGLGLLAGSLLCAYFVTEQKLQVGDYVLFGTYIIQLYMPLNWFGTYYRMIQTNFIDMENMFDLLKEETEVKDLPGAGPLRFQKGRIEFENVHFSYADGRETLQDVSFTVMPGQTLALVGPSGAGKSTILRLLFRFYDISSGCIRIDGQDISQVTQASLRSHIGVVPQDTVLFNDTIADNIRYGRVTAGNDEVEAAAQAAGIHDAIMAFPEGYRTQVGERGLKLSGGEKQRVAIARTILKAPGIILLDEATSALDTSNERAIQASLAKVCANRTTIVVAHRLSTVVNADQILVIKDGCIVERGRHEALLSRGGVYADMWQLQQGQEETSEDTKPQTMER
# Myeloid diff 2: compounds promoting myeloid differentiation | AID 624256 | 1% of 360,000 active | calls only at 10 µM | ER-HoxA9 myeloid progenitors, lysozyme-GFP differentiation, flow cytometry;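 active = normalized GFP-positive differentiation at or above the plate's own cutoff, the solvent-only control mean plus 3 SD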;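 also: cells exposed to compound for four days before flow analysis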
# MIN6 prolif: MIN6 beta-cell proliferation induction. 0.29% of 330,000 active. MIN6 cells proliferation, ATPlite luminescence, 48 h; cells starved in 0.2% serum; 100% = growth in 10% serum. proliferation, % at 10 µM;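 active = compounds whose signal lies at least 3.5 SD above the mean of all wells on their plate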;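 also: 0% = DMSO-treated cells in low-serum medium and 100% = 10% serum control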
# H9c2 protect: modulators protecting cardiomyocytes from myocardial damage; H9c2 cardiomyocytes, H2O2 injury protection, ATPLite, 2 h; protection from H2O2 cell death, % at 20 µM; 0.63% of 360,000 active;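 active = compounds giving at least 50% protection of heart cells from peroxide-induced death in the single-dose screen, raw or plate-pattern-corrected value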;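 also: 0% = DMSO wells with peroxide and 100% = DMSO wells without peroxide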
# hiPSC survival: hiPSC single-cell survival enhancement; ATPlite luminescence; 100% = ROCK inhibitor wells, 0% = DMSO; survival enhancement, % at 20 µM; 0.044% of 360,000 active; in the data active = survival enhancement above about 18%;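 also: cells exposed to compounds for 16 hours before the ATP read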
# Myeloid diff CP1: promotes myeloid progenitor differentiation | shares compounds with Myeloid diff 2 | ER-HoxA9 myeloid progenitors, GFP/Mac1 double-positive flow | calls only | 2% of 2,300 active | AID 651706;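 active = share of green or green-and-red cells above 9 and 9% in run 1 or 4 and 3% in run 2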
# GFP autofluor: compound fluorescence in myeloid differentiation counter-screen; shares compounds with Myeloid diff 2; ER-HoxA9 myeloid progenitors, no estrogen, GFP autofluorescence flow cytometry; vehicle wells 0%, positive control 100%; fluorescence response, % (concentration not given with the values); 7.4% of 2,300 active; AID 651707;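 active = over 5% cells positive for green fluorescent reporter, or over 2% positive for both it and APC stain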;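 also: range taken on the double positive population between DMSO and positive control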
# * = called active by the depositor; i = inactive; / = no result shown; + = active, no number.
SMILES,ABCB6 inh MLPCN,Myeloid diff 2,MIN6 prolif,H9c2 protect,hiPSC survival,Myeloid diff CP1,GFP autofluor
O=c1c(=Nc2ccccc2O)c(=O)c2ccccc12,108.0,+,-2.8,-15.0,-1.2,i,0.0
N/C(Cc1cccc2ccccc12)=N\OC(=O)COc1ccccc1,102.0,i,-2.3,-4.4,1.3,i,0.4
COc1cc(OC)c(C2SCCS2)c(OC)c1,94.0,i,0.0,-7.5,-0.6,/,/
Cc1nn(C)c(Sc2ccccc2N)c1[N+](=O)[O-],103.0,i,-5.5,15.3,1.9,i,1.2
O=[N+]([O-])c1ccc(/C=N/Nc2ccc3ccccc3c2)o1,i,+,-4.5,-4.5,-3.1,i,8.1*
COC(=O)[C@H](CCSC)NC(=O)NCc1cccs1,106.0,i,-2.4,6.8,-1.1,i,0.3
Cc1ccc(N=C2NC(=O)/C(=C/c3cn(C)c4ccccc34)S2)cc1C,149.0,+,/,-4.2,-0.5,i,35.3*
COc1ccc(/C=N/NC(=O)c2cccnc2)cc1Cn1nc([N+](=O)[O-])c(Br)c1C,/,/,-1.4,/,/,/,/
CCOc1ccc(OCC)c(NC(=O)C2CCN(S(=O)(=O)c3cnc[nH]3)CC2)c1,87.0,i,1.8,9.1,-2.2,/,/
Cc1ccc(SCc2c(C#N)c3ccccc3n2C)cc1,92.0,i,-1.1,-6.2,-2.8,/,/
N#C/C(=C/C1=C(N2CCOCC2)C(=C/c2cccc([N+](=O)[O-])c2)/CC1)C(=O)Nc1ccccc1F,745.0,+,/,3.7,-1.2,i,45.7*
O=C(CCc1c[nH]c2ccccc12)NC(Cc1c[nH]c2ccccc12)C(=O)O (configuration not stated),91.0,i,-0.5,1.3,1.6,/,/
NC(=S)Nc1cccc2cc3ccccc3cc12,135.0,+,-6.1,-4.8,-2.0,i,13.6*
COc1ccc(C(=O)COC(=O)c2c(-c3ccccc3)noc2C)c(OC)c1,92.0,i,1.7,-5.6,-0.4,/,/
Cc1ccc(-c2nc(SCC(=O)Nc3cc(C)on3)c3c(=O)n(C)c(=O)n(C)c3n2)cc1,106.0,i,-3.8,-0.1,-0.1,/,/
Cc1ccn2c(NC3CCCCC3)c(-c3cccc(SC4CCCCC4)c3)nc2c1,97.0,i,-6.1,-9.5,-1.3,/,/
Fc1ccccc1N1CCN(C(c2cccs2)c2nnnn2CCc2ccccc2)CC1 (configuration not stated),93.0,i,-1.4,-10.4,-3.4,/,/
COc1ccc(OC)c(NC(=O)CSc2nc(=O)n(CCN3CCOCC3)c3c2CCC3)c1,104.0,i,-0.7,-0.4,0.9,/,/
COc1ccc(N2CCN(c3ccc(N4C(=O)COCC4=O)cc3[N+](=O)[O-])CC2)cc1,86.0,i,-0.7,-2.6,-0.4,i,0.2
Cc1ccc(-c2nc(C=Nc3ccc(O)cc3)c(O)o2)cc1,99.0,i,/,-4.4,0.8,i,0.0
CCOc1ccc(CCNC(=O)C(O)c2ccccc2)cc1 (configuration not stated),91.0,i,-0.2,1.1,-0.3,/,/
CC(C)N(CC#CCC(O)(c1ccccc1)c1ccccc1)C(C)C,98.0,i,-1.8,-3.6,2.9,i,0.0
O=C(CSc1n[nH]c(=O)[nH]c1=O)N/N=C/c1ccccc1O,89.0,i,0.0,3.9,3.1,/,/
Nc1nc(-c2ccccc2)c(C(=O)Nc2ccccc2)s1,102.0,i,-3.8,2.4,2.2,/,/
Nc1nc(N)nc(-c2cccc(Br)c2)n1,99.0,i,/,-4.4,4.0,/,/
O=C(CN1C(=O)NC2(CCCCC2)C1=O)Nc1ccccc1Cl,104.0,i,0.8,-4.2,-1.0,i,0.0

# Screens as filed in PubChem.
